High-throughput results deposited in PubChem BioAssay by several laboratories.
Rows were chosen to be rich in hits. Some 27% of all compounds tested hit in one or more screens of this group.
EphB4 antag = antagonists of human EphB4-ephrin-B2 interaction; EphB4 LBD / TNYL-RAW-Alexa532 peptide, fluorescence polarization; hit rate 0.15% among 97,000; inhibition, % at 7 µM; P54760;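 active = inhibition above the screen-wide mean inhibition plus 3 SD, cut at about 15% in these data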
CYP2C9 act = increases human cytochrome P450 2C9 activity | P11712 | recombinant CYP2C9, luciferin-H conversion, luminescence; active compounds read high; factor 1 = untreated enzyme, 0 = blocked | activation factor at 5 µM | hit rate 1.4% among 96,000;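 active = activation factor of 2 or more for CYP2C9 at a 5 µM dose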
Target sequence (P11712 whole entry, looked up): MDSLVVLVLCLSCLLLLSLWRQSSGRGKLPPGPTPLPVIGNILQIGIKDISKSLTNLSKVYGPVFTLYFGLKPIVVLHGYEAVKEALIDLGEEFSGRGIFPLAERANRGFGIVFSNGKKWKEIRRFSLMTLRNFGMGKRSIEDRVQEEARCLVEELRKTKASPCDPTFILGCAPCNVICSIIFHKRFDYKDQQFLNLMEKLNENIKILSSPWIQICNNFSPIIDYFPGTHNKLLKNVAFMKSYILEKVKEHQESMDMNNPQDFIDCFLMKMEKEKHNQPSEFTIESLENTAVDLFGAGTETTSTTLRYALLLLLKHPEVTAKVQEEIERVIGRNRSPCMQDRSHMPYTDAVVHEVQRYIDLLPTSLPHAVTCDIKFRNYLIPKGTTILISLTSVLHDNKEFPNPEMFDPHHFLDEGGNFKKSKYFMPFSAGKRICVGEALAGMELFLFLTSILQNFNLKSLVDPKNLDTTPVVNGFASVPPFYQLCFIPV
CYP2C9 inhib = inhibitors of human CYP2C9; inhibition, % at 5 µM; AID 777; hit rate 20% among 96,000; CYP2C9 Supersomes, luciferin-H conversion, luminescence; P11712;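 active = blocking of liver enzyme CYP2C9 beyond about 50% at 5 µM, limit read from the data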
CYP2C19 inh = human CYP2C19 inhibition. inhibition, % at 5 µM. CYP2C19 Supersomes, luciferin-H EGE luminescence, 30 min. hit rate 21% among 96,000. AID 778. P33261;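 active = CYP2C19 inhibition above a set limit at 5 µM in the primary screen, cut at about 50% in these data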
CYP2C19 act = activators of human cytochrome P450 2C19 | recombinant CYP2C19, luciferin-H EGE luminescence; active compounds read high; 0 = fully inhibited enzyme, 1 = untreated enzyme | activation factor at 5 µM | 96,000 tested, under 10 active | AID 1025;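 active = activation factor of at least 2 at 5 µM in the primary screen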
Each line names hits and unclear results; the compound was inactive in the other large screens.

CCC(=O)NC1=C(NC(C)c2ccccc2)C(=O)c2ccccc2C1=O (stereo not given)	CYP2C9 inhib 52
COc1ccc(C(=O)c2ccc(N(C)C)cc2)c2ccccc12	none (no result: CYP2C9 act, CYP2C9 inhib, CYP2C19 inh, CYP2C19 act)
N#Cc1ncc(C(F)(F)F)cc1Sc1ccc(N)cc1	EphB4 antag 16.1, CYP2C9 inhib 81.1, CYP2C19 inh 95.7
O=C(NCCCn1ccnc1)C(F)(F)C(F)(F)C(=O)NCCCn1ccnc1	CYP2C9 inhib 98
Cc1cccc(-c2nnc(-c3ccc(N)cc3)o2)c1	none
O=C(CCc1ccccc1)Nc1cc(Cl)ccc1O	CYP2C9 inhib 88, CYP2C19 inh 99
CC1CCCC(C)N1C(=O)CN1C(=O)C(C)(C)Oc2ccc(C(=O)NC3CCCC3)cc21 (stereo not given)	none
Cc1cccc2cc(CN(Cc3ccco3)C(=O)NC3CCCCC3)c(=O)[nH]c12	CYP2C9 inhib 74, CYP2C19 inh 70
Cn1c2ccccc2c2c(C(=O)NCC3CCCO3)cn(C3CCCC3)c(=O)c21 (stereo not given)	none
CCNC(=O)CSc1nnc(-c2cccc(S(=O)(=O)N(CC)CC)c2)n1CCc1ccccc1	none
O=C(Nc1ccc2c(c1)OCCO2)C1CCCN1S(=O)(=O)c1cccc2cccnc12 (stereo not given)	CYP2C9 inhib 97 (no result: EphB4 antag)
Cn1cc(Cl)c(C(=O)OCC(=O)Nc2ccccc2)n1	EphB4 antag 15, CYP2C19 inh 83
COc1ccc(NC(=O)CCNS(=O)(=O)c2ccc3c(c2)c(=O)n(C)c(=O)n3C)cc1	none
Nn1cc(-c2ccccc2)nc1SCC(=O)N1CCN(S(=O)(=O)c2ccccc2)CC1	none
COC(=O)c1ccccc1NC(=O)CSc1nnc(-c2ccc(OC)cc2)n1C	none (no result: CYP2C9 act, CYP2C9 inhib, CYP2C19 inh, CYP2C19 act)
Cc1csc(SCCn2c(N3CCN(c4ccccc4)CC3)nc3c2c(=O)[nH]c(=O)n3C)n1	CYP2C9 inhib 51.8
Cc1nn(C)c(C(=O)Nc2ccn(Cc3ccccc3F)n2)c1[N+](=O)[O-]	none
CC1Cc2nc(SCC(=O)Nc3ccc4c(c3)OCCO4)n(C)c(=O)c2S1 (stereo not given)	CYP2C9 inhib 52
Cc1ccnc2nc(C(=O)OCC(=O)Nc3ccc4c(c3)OC(F)(F)O4)nn12	none
O=C(CSc1n[nH]c(-c2ccco2)n1)N1c2ccccc2Sc2ccccc21	CYP2C9 inhib 52 (no result: EphB4 antag)
CCN(CC)CCCn1c(=S)[nH]c2cc(C(=O)OC)ccc2c1=O	none
CCc1ccc(NC(=O)CSc2nnc(Cc3cccn3C)n2-c2ccc(F)cc2)cc1	CYP2C9 inhib 76 (no result: EphB4 antag)
Cc1cccn2cc(CCNS(=O)(=O)c3ccc4c(c3)OCCO4)nc12	none
O=S(=O)(c1cccs1)N1CN(Cc2cccs2)c2nc3ccccc3nc21	CYP2C9 inhib 78.6, CYP2C19 inh 92.6
Cc1cc2ccccc2c(=O)n1CC(=O)NCC(=O)N1CCCC(C)C1 (stereo not given)	none
O=C(Oc1ccccc1)c1ccccc1OS(=O)(=O)c1ccccc1	CYP2C9 inhib 58.7
CCN(CC)c1ccc(C(=O)OCc2cc(=O)oc3cc(O)ccc23)cc1	CYP2C9 act 2, CYP2C19 inh 94
CSc1ccc(S(=O)(=O)Nc2ccc(F)cc2)cc1	CYP2C9 inhib 92.4, CYP2C19 inh 100.1
COc1ccc(-c2nc(CS(=O)CC(=O)NCc3ccc4c(c3)OCO4)c(C)o2)cc1 (stereo not given)	none
COc1ccc(-n2c(SCC(=O)Nc3ccccc3)nnc2-c2ccoc2C)cc1	none (no result: CYP2C9 act, CYP2C9 inhib, CYP2C19 inh, CYP2C19 act)
CCCC(=O)NC(c1ccc(OC)c(OC)c1)c1c(O)ccc2ccccc12 (stereo not given)	CYP2C9 inhib 70.9, CYP2C19 inh 74.0
Brc1cccc(Cn2c(-c3cncs3)nc3ccccc32)c1	none (no result: CYP2C9 act, CYP2C9 inhib, CYP2C19 inh, CYP2C19 act)
O=[N+]([O-])c1cc2c(cc1/C=N/n1c(-c3ccccc3)n[nH]c1=S)OCO2	none
CC(c1ccccc1)C1C(C#N)=C(N)OC2=C1C(=O)CC(C)(C)C2 (stereo not given)	CYP2C9 inhib 84.2, CYP2C19 inh 90.1
CCOC(=O)c1ccc(S(=O)(=O)N2CCN(C)CC2)cc1	none
CC(=O)Nc1cc(NC(=O)CCCC(=O)O)ccc1Cl	none
O=C(NNC(=O)c1ccc(O)cc1O)c1ccc(Cl)cc1	CYP2C9 act 2
O=C(CSc1nnc(-c2ccco2)n1-c1ccccc1)NCc1ccc2c(c1)OCO2	none
CCn1cc(C2=NC(C(C)C)CO2)c2ccccc21 (stereo not given)	none (no result: EphB4 antag)
CC(C)(C)c1ccc(C(=O)N/N=C/c2cccc(Cl)c2)cc1	CYP2C19 inh 76
COc1ccc(-c2nnc(NC(=O)c3ccc(S(=O)(=O)N4CCCc5ccccc54)cc3)o2)cc1	CYP2C9 inhib 54.4
CCOc1ccc2nc(Cl)c(/C=C/C(=O)c3ccco3)cc2c1	CYP2C9 inhib 53.1
Cn1c(=O)n(C)c2cc(NC(=O)C(F)(F)F)ccc21	none
Nc1nnc(SCCOc2ccc(Br)cc2)s1	CYP2C19 inh 82
O=C(NC1CCCCC1)c1cccs1	none
Cc1[nH]c2ccc(CNS(=O)(=O)c3ccc(S(=O)(=O)N4CCOCC4)cc3)cc2c1C	CYP2C9 inhib 71, CYP2C19 inh 64
